The target of this experiment is furin, P09958. Put plainly: furin cleavage Z-score vs untreated control; higher = more cleavage, active = 3.5 or more, inactive = 1 or less, 8 variable residues between constant flanks. In a few lines:
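Peptides 8 residues long, fused to a cDNA oligonucleotide, were fixed to magnetic beads by the N-terminus and exposed to purified furin. The 0.01 ml reactions contained 50 mM HEPES pH 7.5 with CaCl2 and NaCl at 1:10 enzyme:substrate and ran 7.5, 15 or 30 min. For the cleavage Z-score, log counts of sequenced released DNA were compared with furin-free reactions, lowess-adjusted and scaled by median absolute deviation.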

Some of the results follow. The hit rate among all sequences tested is not known here.

Sequence of furin, P09958 (P09958 whole entry, the tested form may be a part): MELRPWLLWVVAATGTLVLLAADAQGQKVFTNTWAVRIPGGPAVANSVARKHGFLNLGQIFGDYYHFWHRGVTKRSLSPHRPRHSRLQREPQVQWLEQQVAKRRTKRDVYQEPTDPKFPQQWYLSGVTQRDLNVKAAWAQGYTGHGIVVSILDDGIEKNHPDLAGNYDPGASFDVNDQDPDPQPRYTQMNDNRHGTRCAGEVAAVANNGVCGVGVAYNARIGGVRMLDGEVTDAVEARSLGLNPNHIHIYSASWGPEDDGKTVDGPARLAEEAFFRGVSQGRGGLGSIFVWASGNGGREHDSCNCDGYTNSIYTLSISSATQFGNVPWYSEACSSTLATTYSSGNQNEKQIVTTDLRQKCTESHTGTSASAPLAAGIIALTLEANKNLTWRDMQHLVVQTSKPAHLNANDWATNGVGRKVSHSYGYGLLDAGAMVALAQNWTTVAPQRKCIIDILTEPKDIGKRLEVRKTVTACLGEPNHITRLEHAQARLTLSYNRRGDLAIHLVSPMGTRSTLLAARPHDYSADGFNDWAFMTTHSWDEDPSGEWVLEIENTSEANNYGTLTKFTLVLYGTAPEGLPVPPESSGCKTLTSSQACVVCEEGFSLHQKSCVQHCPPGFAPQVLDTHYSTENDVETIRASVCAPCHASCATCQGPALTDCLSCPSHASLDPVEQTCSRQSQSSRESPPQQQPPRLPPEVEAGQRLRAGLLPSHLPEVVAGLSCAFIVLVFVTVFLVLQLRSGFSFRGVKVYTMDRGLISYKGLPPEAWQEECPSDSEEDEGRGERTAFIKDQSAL

B1: HC198 (peptide)
chain: CATWAQPGYPAGNASASA
In the case of B1, the “furin cleavage Z-score” value reads like this: (7.5 min) -0.244 (inactive); (15 min) 0.873 (inactive); (30 min) -0.438 (inactive).

B2: FS-2116 (peptide)
chain: CAWWARSVGGAGNASASA
In the case of B2, the “furin cleavage Z-score” value (7.5 min) was 0.297 (inactive), the “furin cleavage Z-score” value (15 min) is 0.813 (inactive) and the “furin cleavage Z-score” value (30 min) stood at 1.73.

B3: FS-1910 (peptide)
chain: CARNKRFYGGAGNASASA
With B3, the “furin cleavage Z-score” value by setting is: (7.5 min) 0.307 (inactive); (15 min) 0.312 (inactive); (30 min) 2.91.

B4: FS-1911 (peptide)
chain: CARNKRSTQIAGNASASA
Regarding B4, the “furin cleavage Z-score” value is, setting by setting: (7.5 min) 10.5 (active); (15 min) 12.3 (active); (30 min) 10.9 (active).

B5: FS-1758 (peptide)
chain: CARNKRSHSGAGNASASA
Turning to B5, the “furin cleavage Z-score” value is 5.74 (active) (7.5 min), 8.23 (active) (15 min) and 6.55 (active) (30 min).

B6: FS-2434 (peptide)
chain: CARNKKSIAVAGNASASA
Take B6: the “furin cleavage Z-score” value (7.5 min) is -0.82 (inactive), the “furin cleavage Z-score” value (15 min) was 0.605 (inactive) and the “furin cleavage Z-score” value (30 min) was found to be 1.7.

B7: FS-2120 (peptide)
chain: CAFRKRSHSKAGNASASA
As to B7, the “furin cleavage Z-score” value (7.5 min) was -0.356 (inactive), the “furin cleavage Z-score” value (15 min) was -1.2 (inactive) and the “furin cleavage Z-score” value (30 min) was -1.04 (inactive).

B8: FS-2282 (peptide)
chain: CARNKKQNSQAGNASASA
Take B8: the “furin cleavage Z-score” value (7.5 min) was 1.09, the “furin cleavage Z-score” value (15 min) was -0.5 (inactive) and the “furin cleavage Z-score” value (30 min) was -0.768 (inactive).

B9: FS-1862 (peptide)
chain: CARNKRDTMVAGNASASA
As to B9, the “furin cleavage Z-score” value (7.5 min) was 12.3 (active), the “furin cleavage Z-score” value (15 min) is 13.2 (active) and the “furin cleavage Z-score” value (30 min) is 10.9 (active).

B10: FS-2729 (peptide)
chain: CARNKRSKSNAGNASASA
B10: the “furin cleavage Z-score” value is, setting by setting: (7.5 min) 7.79 (active); (15 min) 9.35 (active); (30 min) 7.37 (active).

B11: FS-2497 (peptide)
chain: CARNKKSKMDAGNASASA
For B11, the “furin cleavage Z-score” value by setting is: (7.5 min) -0.56 (inactive); (15 min) -0.669 (inactive); (30 min) -0.939 (inactive).

B12: FS-3008 (peptide)
chain: CARNKRPTFLAGNASASA
For the sequence B12, the “furin cleavage Z-score” value is -0.0512 (inactive) (7.5 min), 0.819 (inactive) (15 min) and -0.221 (inactive) (30 min).

B13: HC2226 (peptide)
chain: CAEVVTSTMVAGNASASA
For the sequence B13, the “furin cleavage Z-score” value reads like this: (7.5 min) 1.1; (15 min) 0.363 (inactive); (30 min) 1.25.

B14: HC2007 (peptide)
chain: CAVFCCSMSYAGNASASA
B14: the “furin cleavage Z-score” value is, setting by setting: (7.5 min) -1.31 (inactive); (15 min) -1.48 (inactive); (30 min) -0.762 (inactive).

B15: HC1839 (peptide)
chain: CAPTPCSGSWAGNASASA
For the sequence B15, the “furin cleavage Z-score” value (7.5 min) is -0.934 (inactive), the “furin cleavage Z-score” value (15 min) is -0.739 (inactive) and the “furin cleavage Z-score” value (30 min) is -1.08 (inactive).

B16: HC390 (peptide)
chain: CACRPLTDFDAGNASASA
Take B16: the “furin cleavage Z-score” value was -1.1 (inactive) (7.5 min), 0.259 (inactive) (15 min) and -1.94 (inactive) (30 min).

B17: HC2321 (peptide)
chain: CANVPCHRPSAGNASASA
Turning to B17, the “furin cleavage Z-score” value is 0.0675 (inactive) (7.5 min), 0.859 (inactive) (15 min) and 1.03 (30 min).

B18: HC377 (peptide)
chain: CALNTGWLAGAGNASASA
On to B18, for which the “furin cleavage Z-score” value runs as follows: (7.5 min) -0.173 (inactive); (15 min) -0.464 (inactive); (30 min) 0.636 (inactive).

B19: HC2554 (peptide)
chain: CASTPCSAKLAGNASASA
For B19, the “furin cleavage Z-score” value (7.5 min) was 0.275 (inactive), the “furin cleavage Z-score” value (15 min) is 1.72 and the “furin cleavage Z-score” value (30 min) was found to be 1.78.

B20: HC538 (peptide)
chain: CANAASLAGTAGNASASA
Consider B20, for which the “furin cleavage Z-score” value reads like this: (7.5 min) 0.915 (inactive); (15 min) 0.0856 (inactive); (30 min) 0.369 (inactive).

B21: HC1001 (peptide)
chain: CAVIVGRVVLAGNASASA
Take B21: the “furin cleavage Z-score” value was -0.946 (inactive) (7.5 min), -1.25 (inactive) (15 min) and -0.791 (inactive) (30 min).

B22: FS-652 (peptide)
chain: CAFPNRDQRDAGNASASA
With B22, the “furin cleavage Z-score” value was -0.191 (inactive) (7.5 min), -0.415 (inactive) (15 min) and -0.133 (inactive) (30 min).

B23: HC1303 (peptide)
chain: CALPVWARPDAGNASASA
Turning to B23, the “furin cleavage Z-score” value runs as follows: (7.5 min) -0.876 (inactive); (15 min) -0.333 (inactive); (30 min) -0.285 (inactive).

B24: FS-459 (peptide)
chain: CALRRRCQRDAGNASASA
B24: the “furin cleavage Z-score” value by setting is: (7.5 min) 9.61 (active); (15 min) 9.12 (active); (30 min) 7.39 (active).

B25: FS-56 (peptide)
chain: CALRRVLRRDAGNASASA
B25: the “furin cleavage Z-score” value is 4.93 (active) (7.5 min), 4.47 (active) (15 min) and 5.29 (active) (30 min).

B26: FS-509 (peptide)
chain: CATKRRNQRDAGNASASA
Consider B26, for which the “furin cleavage Z-score” value runs as follows: (7.5 min) 9.77 (active); (15 min) 11 (active); (30 min) 8.15 (active).

B27: FS-2124 (peptide)
chain: CALRRRGPGKAGNASASA
Take B27: the “furin cleavage Z-score” value is, setting by setting: (7.5 min) -0.105 (inactive); (15 min) -1.37 (inactive); (30 min) -1.45 (inactive).

B28: FS-343 (peptide)
chain: CAKPMRQQRDAGNASASA
With B28, the “furin cleavage Z-score” value (7.5 min) was 5.15 (active), the “furin cleavage Z-score” value (15 min) is 5.86 (active) and the “furin cleavage Z-score” value (30 min) is 7.03 (active).

B29: HC1867 (peptide)
chain: CATTFCSGSWAGNASASA
As to B29, the “furin cleavage Z-score” value runs as follows: (7.5 min) 0.273 (inactive); (15 min) 0.134 (inactive); (30 min) -0.205 (inactive).

B30: HC1061 (peptide)
chain: CALTTSQTLLAGNASASA
As for B30, the “furin cleavage Z-score” value is -1.15 (inactive) (7.5 min), 0.0331 (inactive) (15 min) and 0.232 (inactive) (30 min).

B31: HC1594 (peptide)
chain: CAIYGACYSIAGNASASA
On to B31, for which the “furin cleavage Z-score” value by setting is: (7.5 min) 0.0718 (inactive); (15 min) 0.563 (inactive); (30 min) -0.201 (inactive).

B32: HC679 (peptide)
chain: CARGLLGCIIAGNASASA
As to B32, the “furin cleavage Z-score” value is, setting by setting: (7.5 min) -0.71 (inactive); (15 min) -0.595 (inactive); (30 min) -1.08 (inactive).

B33: FS-205 (peptide)
chain: CAVHSRASRDAGNASASA
On to B33, for which the “furin cleavage Z-score” value is, setting by setting: (7.5 min) 6.86 (active); (15 min) 6.96 (active); (30 min) 4.81 (active).

B34: FS-1606 (peptide)
chain: CARLARASRDAGNASASA
For B34, the “furin cleavage Z-score” value is 6.41 (active) (7.5 min), 5.81 (active) (15 min) and 5.23 (active) (30 min).

B35: HC2381 (peptide)
chain: CAEVPCHNPSAGNASASA
For the sequence B35, the “furin cleavage Z-score” value is -0.125 (inactive) (7.5 min), 0.398 (inactive) (15 min) and -1.22 (inactive) (30 min).

B36: FS-1504 (peptide)
chain: CAYLNRGRRSAGNASASA
As for B36, the “furin cleavage Z-score” value runs as follows: (7.5 min) 8.94 (active); (15 min) 11.8 (active); (30 min) 8.66 (active).

B37: FS-295 (peptide)
chain: CASLARGRRSAGNASASA
Take B37: the “furin cleavage Z-score” value is 9.48 (active) (7.5 min), 9.53 (active) (15 min) and 7.6 (active) (30 min).

B38: FS-1462 (peptide)
chain: CALPEAGRRSAGNASASA
For B38, the “furin cleavage Z-score” value by setting is: (7.5 min) -0.222 (inactive); (15 min) -0.673 (inactive); (30 min) -1.48 (inactive).

B39: FS-1279 (peptide)
chain: CASGYRGRRSAGNASASA
On to B39, for which the “furin cleavage Z-score” value by setting is: (7.5 min) 10.4 (active); (15 min) 9.6 (active); (30 min) 8.02 (active).

B40: FS-363 (peptide)
chain: CALVSRVTRSAGNASASA
Take B40: the “furin cleavage Z-score” value by setting is: (7.5 min) 13 (active); (15 min) 12.8 (active); (30 min) 10.3 (active).

B41: FS-1015 (peptide)
chain: CAIPRRHTRSAGNASASA
For the sequence B41, the “furin cleavage Z-score” value is 4.95 (active) (7.5 min), 4.88 (active) (15 min) and 4.46 (active) (30 min).

B42: FS-577 (peptide)
chain: CAYYHRHTRSAGNASASA
In the case of B42, the “furin cleavage Z-score” value (7.5 min) is 0.662 (inactive), the “furin cleavage Z-score” value (15 min) was 0.71 (inactive) and the “furin cleavage Z-score” value (30 min) worked out at 1.07.

B43: FS-869 (peptide)
chain: CASPARLARRAGNASASA
As for B43, the “furin cleavage Z-score” value was 0.549 (inactive) (7.5 min), 3.9 (active) (15 min) and 4.41 (active) (30 min).

B44: FS-1414 (peptide)
chain: CASPERHTRSAGNASASA
In the case of B44, the “furin cleavage Z-score” value was 9.58 (active) (7.5 min), 9.61 (active) (15 min) and 8.51 (active) (30 min).

Source of the values: the supplement of paper PMC3545927.
